Measured values reported in PubChem BioAssay (Tox21).
Inconclusive results are not listed. The source made the active and inactive calls. Unless noted, calls follow the shape of the dose curve; as a rule, active = well fitted curve in the direction sought with a large enough effect in the repeat runs; inconclusive = weak or mixed curves; inactive = no such curve, though single readings can be large; an effect the other way counts as inactive or inconclusive.

Assays:
[1] = qHTS assay for small molecules that induce genotoxicity in human embryonic kidney cells expressing luciferase-tagged ATAD5 (AID 651632); also: nearly all actives have a fitted effect of over 15% in size
Method in brief: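 HEK293T cells carrying a luciferase reporter tagged to ATAD5 were exposed to compound or DMSO vehicle for 16 hr at 37C, 5% CO2. Amplite was added, and after 30 min at room temperature luciferase activity was read as a marker of ATAD5 induction.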

[2] = qHTS assay for small molecule agonists of the p53 signaling pathway - cell viability (AID 651633; calls by dose curve;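 also: p53RE-bla HCT reporter cells with a stable beta-lactamase p53 reporter; series mostly up to about 83 µM; nearly all actives have a fitted effect of over 30% in size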)
Method in brief: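 Viability counter-read: CellTiter-Glo luminescence (30 min, room temperature) in the same p53RE-bla plates. These plates had been exposed to compounds for 16 h at 37 C.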

[3] = qHTS assay for small molecules that induce genotoxicity in human embryonic kidney cells expressing luciferase-tagged ATAD5 - cell viability (AID 651634; calls by dose curve; also: nearly all actives have a fitted effect of over 25% in size)
Method in brief: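 HEK293T cells expressing luciferase-tagged ATAD5 were exposed to compound or DMSO for 15.5 hr at 37C, 5% CO2. Viability was then read as live-cell protease activity by CellTiter-Fluor fluorescence after 30 min at 37C.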

[4] = qHTS assay for small molecule disruptors of the mitochondrial membrane potential - cell viability (AID 720634; calls by dose curve;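 also: human HepG2 liver cancer cells; series mostly up to about 83 µM; nearly all actives have a fitted effect of over 20% in size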)
Method in brief: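 HepG2 cells seeded overnight at 37 C, then exposed to compound or DMSO for 1 hr at 37 C, 5% CO2. m-MPI dye added, then CellTiter-Glo for 30 min at room temperature; viability read as ATP luminescence.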

[5] = qHTS assay to test for compound auto fluorescence at 590 nm (red) in HepG2 cells (AID 720674)
Method in brief: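 We screened compounds on adherent HepG2 cells, incubating them for an hour at 37 C in 5% CO2 before reading emission at 590 nm under 540 nm excitation; values reflect equivalence to Rose Bengal sodium fluorescence.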

[6] = qHTS assay to test for compound auto fluorescence at 535 nm (green) in HepG2 cells (AID 720675)
[7] = qHTS assay to test for compound auto fluorescence at 460 nm (blue) in HEK293 cells (AID 720678)
Method in brief: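 After cell attachment (4-5 hr, 37C), compounds were pinned onto HEK293 monolayers in 10% dialyzed FBS medium. The blue channel (405/460 nm) was read following overnight culture. Equivalency was calculated against triamterene.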

[8] = qHTS assay to test for compound auto fluorescence at 590 nm (red) in HEK293 cells (AID 720679)
Method in brief: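 Plates of HEK293 cells (10% dialyzed FBS) are treated with 23 nL compound or DMSO vehicle after a 4-5 hr attachment period, incubated overnight at 37C, and read for red fluorescence at 540/590nm.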

[9] = qHTS assay for small molecule disruptors of the mitochondrial membrane potential (AID 720635)
Method in brief: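 Mitochondrial membrane potential tracked with Mito-MPS dye, red aggregates (ex 540/em 590 nm) against green monomers (ex 490/em 535 nm). Compound treatment 1 hr at 37C, dye 30 min in HepG2.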
% is scaled to controls: 0 for no effect and ±100 for the full control effect.

O=Cc1cccc([N+](=O)[O-])c1
inactive: Potency [1] | outcome [2] | Potency [3] | Potency [4] | outcome [5] | outcome [6] | outcome [7] | outcome [8]

Oc1ccc(C2CNCCc3c2cc(O)c(O)c3Cl)cc1 (stereo not given)
inactive: Potency [1] | outcome [2] | Potency [3] | Potency [4] | Potency [9] | outcome [5] | outcome [6] | outcome [8]

Cn1cc(S(C)=O)c(=O)c2ccc(F)cc21 (stereo not given)
inactive: Potency [1] | outcome [2] | Potency [3] | Potency [4] | Potency [9] | outcome [5] | outcome [6] | outcome [8]

Cc1ccc(Cl)cc1Cl
inactive: Potency [1] | outcome [2] | Potency [3] | Potency [4] | outcome [5] | outcome [6] | outcome [7] | outcome [8]

OCCCC1CCCCC1
inactive: Potency [1] | outcome [2] | Potency [3] | Potency [4] | Potency [9] | outcome [5] | outcome [6] | outcome [7] | outcome [8]

CCC=O
inactive: Potency [1] | outcome [2] | Potency [3] | Potency [4] | outcome [5] | outcome [6] | outcome [8]

O=C(CCCN1CCC(O)(c2cccc(C(F)(F)F)c2)CC1)c1ccc(F)cc1
inactive: Potency [1] | outcome [2] | Potency [3] | Potency [4] | outcome [5] | outcome [6] | outcome [7] | outcome [8]

C=C(C)CS(=O)(=O)O
inactive: Potency [1] | outcome [2] | Potency [3] | Potency [4] | outcome [5] | outcome [6] | outcome [7] | outcome [8]

NC(=O)c1ccc(N)cc1
inactive: Potency [1] | outcome [2] | Potency [3] | Potency [4] | outcome [5] | outcome [6] | outcome [8]

COc1ccc(CCN(C)CCCC(C#N)(c2cc(OC)c(OC)c(OC)c2)C(C)C)cc1OC (stereo not given)
inactive: Potency [1] | outcome [2] | Potency [3] | Potency [4] | outcome [5] | outcome [6] | outcome [7] | outcome [8]

CCCCNC(=O)NCCCC
inactive: Potency [1] | outcome [2] | Potency [3] | Potency [4] | outcome [5] | outcome [6] | outcome [7] | outcome [8]

CC(C)OC(=O)c1ccccc1
inactive: Potency [1] | outcome [2] | Potency [3] | Potency [4] | outcome [5] | outcome [6] | outcome [7] | outcome [8]

Nc1nc2c(ncn2COC(CO)CO)c(=O)[nH]1
inactive: Potency [1] | outcome [2] | Potency [3] | outcome [5] | outcome [6] | outcome [7] | outcome [8]

CCCN1CCCC[C@H]1C(=O)Nc1c(C)cccc1C
inactive: Potency [1] | outcome [2] | Potency [3] | Potency [4] | outcome [5] | outcome [6] | outcome [7] | outcome [8]

Cc1[nH]c(=O)c(C#N)cc1-c1ccc2nccn2c1
inactive: Potency [1] | outcome [2] | Potency [3] | Potency [4] | outcome [5] | outcome [6] | outcome [7] | outcome [8]

CO/N=C(/C(=O)N[C@@H]1C(=O)N2C(C(=O)OCOC(=O)C(C)(C)C)=C(C)CS[C@H]12)c1csc(N)n1
inactive: Potency [1] | outcome [2] | Potency [3] | Potency [4] | outcome [5] | outcome [6] | outcome [8]

Nc1ccc(S(=O)(=O)Nc2ccnn2-c2ccccc2)cc1
inactive: Potency [1] | outcome [2] | Potency [3] | Potency [4] | outcome [5] | outcome [6] | outcome [8]

O=c1cc(CO)occ1O
inactive: Potency [1] | outcome [2] | Potency [3] | Potency [4] | Potency [9] | outcome [5] | outcome [6] | outcome [8]

CCO[Si](CCC1CCC2OC2C1)(OCC)OCC (stereo not given)
inactive: Potency [1] | outcome [2] | Potency [3] | Potency [4] | Potency [9] | outcome [5] | outcome [6] | outcome [7] | outcome [8]

CO[Si](CCCOCC1CO1)(OC)OC (stereo not given)
inactive: Potency [1] | outcome [2] | Potency [3] | Potency [4] | Potency [9] | outcome [5] | outcome [6] | outcome [8]

N=C(N)c1ccc2cc(OC(=O)c3ccc(N=C(N)N)cc3)ccc2c1
inactive: Potency [1] | outcome [2] | Potency [3] | Potency [4] | outcome [5] | outcome [6] | outcome [7] | outcome [8]

CCOC(C)(C)C
inactive: Potency [1] | outcome [2] | Potency [3] | Potency [4] | outcome [5] | outcome [6] | outcome [7] | outcome [8]

CC(=O)OCC(=O)[C@@]1(O)CC[C@H]2[C@@H]3CCC4=CC(=O)CC[C@]4(C)[C@H]3C(=O)C[C@@]21C
inactive: Potency [1] | outcome [2] | Potency [3] | Potency [4] | outcome [5] | outcome [6] | outcome [7] | outcome [8]

CCOc1ccc(C(=O)OCCN(CC)CC)cc1
inactive: Potency [1] | outcome [2] | Potency [3] | Potency [4] | outcome [5] | outcome [6] | outcome [8]

CN1C(=O)N(C)C(O)C1O (stereo not given)
inactive: Potency [1] | outcome [2] | Potency [3] | Potency [4] | outcome [5] | outcome [6] | outcome [8]

CN1CCCC1
inactive: Potency [1] | outcome [2] | Potency [3] | Potency [4] | outcome [5] | outcome [6] | outcome [7] | outcome [8]

NS(=O)(=O)c1cc2c(cc1Cl)NC(C1CC3C=CC1C3)NS2(=O)=O (stereo not given)
inactive: Potency [1] | outcome [2] | Potency [3] | Potency [4] | outcome [5] | outcome [6] | outcome [7] | outcome [8]

CN(C)CCCNCCCN(C)C
inactive: Potency [1] | outcome [2] | Potency [3] | outcome [5] | outcome [6] | outcome [7] | outcome [8]

CC(=O)c1ccccc1O
inactive: Potency [1] | outcome [2] | Potency [3] | Potency [4] | outcome [5] | outcome [6] | outcome [7] | outcome [8]

NCCCNCCSP(=O)(O)O
inactive: Potency [1] | outcome [2] | Potency [3] | Potency [4] | Potency [9] | outcome [5] | outcome [6] | outcome [8]

C=C[Si](OC(=C)C)(OC(=C)C)OC(=C)C
inactive: Potency [1] | outcome [2] | Potency [3] | Potency [4] | outcome [5] | outcome [6] | outcome [7] | outcome [8]

CCO/C([O-])=N/c1c[n+](N2CCOCC2)no1
inactive: Potency [1] | outcome [2] | Potency [3] | Potency [4] | outcome [5] | outcome [6] | outcome [7] | outcome [8]

CCCCC(CC)COC(=O)c1ccccc1O (stereo not given)
inactive: Potency [1] | outcome [2] | Potency [3] | Potency [4] | outcome [5] | outcome [6] | outcome [7] | outcome [8]

O=C(O)CN(CCOCCOCCN(CC(=O)O)CC(=O)O)CC(=O)O
inactive: Potency [1] | outcome [2] | Potency [3] | Potency [4] | outcome [5] | outcome [6] | outcome [7] | outcome [8]

CC(C)NCC(O)c1ccc(NS(C)(=O)=O)cc1 (stereo not given)
inactive: Potency [1] | outcome [2] | Potency [3] | Potency [4] | Potency [9] | outcome [5] | outcome [6] | outcome [7] | outcome [8]

O=C[C@H](O)[C@@H](O)[C@H](O)[C@H](O)CO
inactive: Potency [1] | outcome [2] | Potency [3] | Potency [4] | outcome [5] | outcome [6] | outcome [7] | outcome [8]

CCC(C)S (stereo not given)
inactive: activation [1] 1.12% [at 3.63 µM] | activity change, negative = cytotoxicity [2] -9.49% [at 3.63 µM] | activity, negative = cytotoxicity [3] -7.36% [at 3.63 µM] | activity change, negative = cytotoxicity [4] 9.33% [at 3.63 µM] | fluorescence, relative to Rose Bengal [5] -0.0609% [at 3.72 µM] | fluorescence, % of fluorescein control [6] -0.0052% [at 3.72 µM] | fluorescence, % of fluorescent control [8] 0.243% [at 3.72 µM]
